Screens (PubChem)
A selection: hits, their analogues and other compounds. The true share with any hit is near 2.4%.
Cruzain Triton: cruzain (T. cruzi) inhibition with detergent. hit rate 0.43% among 200,000. Potency, µM, hits mostly inhibitors. P25779. purified cruzain, Z-FR-AMC fluorescence, 0.01% Triton. AID 1478; further: nearly all actives have a fitted effect of over 40% in size
Target sequence (P25779 123-467 limits assumed): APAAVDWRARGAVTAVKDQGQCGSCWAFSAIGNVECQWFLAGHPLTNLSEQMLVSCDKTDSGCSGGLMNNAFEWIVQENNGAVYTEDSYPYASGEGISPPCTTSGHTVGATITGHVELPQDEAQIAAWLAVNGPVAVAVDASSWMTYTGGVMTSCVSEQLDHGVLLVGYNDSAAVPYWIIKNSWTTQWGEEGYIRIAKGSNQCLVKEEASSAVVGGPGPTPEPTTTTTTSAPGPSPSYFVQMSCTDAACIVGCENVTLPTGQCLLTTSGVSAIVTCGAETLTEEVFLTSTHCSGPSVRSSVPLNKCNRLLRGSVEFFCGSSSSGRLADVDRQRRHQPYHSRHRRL
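Steps: dispense cruzain (1.5 nM final) in acetate buffer pH 5.5 with DTT and 0.01% Triton X-100; pin-transfer compounds; incubate 15 min RT; add Z-FR-AMC (2 uM final); read fluorescence every 30 s, using the 60 s intensity change.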
Cruzain noTriton: blocks cruzain activity in detergent-free assay; AID 1476; hit rate 2.3% among 200,000; Potency, µM, hits mostly inhibitors; purified cruzain, Z-FR-AMC fluorescence, no detergent; P25779; further: nearly all actives have a fitted effect of over 40% in size
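Detergent-free condition (0.00005% Triton X-100) in acetate buffer pH 5.5 with DTT. 1.5 nM enzyme and compound were pre-mixed 15 min, then 2 uM Z-FR-AMC substrate added; reaction progress from fluorescence change between first and third reads (60 s).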
Numbers stand for hits. The call rests on the fitted dose curve; in most records, active means well fitted curve in the direction sought with a large enough effect; inconclusive means small, poorly fitted or top-dose-only effect, or another doubt; inactive means no such curve, though single readings can be large; an effect the other way counts as inactive or inconclusive.

How did CCOc1ccc(-c2nn(-c3ccccc3)cc2/C=C2\SC(=S)N(C3CCS(=O)(=O)C3)C2=O)cc1 (stereo not drawn) do in these assays?
Cruzain Triton: inactive; Cruzain noTriton: 7.9µM

Results for CC1CCc2c(sc(NC(=O)C3c4ccccc4Oc4ccccc43)c2C(N)=O)C1 (stereo not drawn) ?
Cruzain Triton: inactive; Cruzain noTriton: 25µM

What do the screens show for `COc1ccc(Nc2nc(-c3cc4cccc(OC)c4oc3=O)cs2)cc1`?
Cruzain Triton: inactive; Cruzain noTriton: inconclusive

Results for CCCc1nn2c(=O)cc(COc3ccc(/C=C(\C#N)C(=O)Nc4ccc(F)cc4)cc3)nc2s1 ?
Cruzain Triton: inactive; Cruzain noTriton: inactive

What do the screens show for `CCSc1nc(-c2ccc(OC)cc2)cc(-c2ccccc2)c1C#N`?
Cruzain Triton: inactive; Cruzain noTriton: inactive

How did S=C(c1ccc(-c2cccc(Cl)c2)o1)N1CCOCC1 do in these assays?
Cruzain Triton: inactive; Cruzain noTriton: inactive

Results for CCOC(=O)C1=C(CSc2nc(CC)c(C)cc2C#N)OC(N)=C(C#N)C1c1ccccc1 (stereo not drawn) ?
Cruzain Triton: inactive; Cruzain noTriton: inactive

Results for Cc1oc2c(cc(NS(=O)(=O)c3ccc(F)cc3)c3ccccc32)c1C(=O)OCc1ccccc1 ?
Cruzain Triton: inactive; Cruzain noTriton: inconclusive

How did Cc1noc(C)c1C(=O)N1CCC[C@@]2(CCN(c3ccccn3)C2)C1 do in these assays?
Cruzain Triton: inactive; Cruzain noTriton: inactive

What do the screens show for `Cc1cc(/C=N/NC(=O)Cn2c3ccccc3c(=O)c3ccccc32)c(C)n1-c1ccc(Cl)cc1`?
Cruzain Triton: inactive; Cruzain noTriton: 3.2µM

How did c1cc(CSc2ncnc3nc[nH]c23)ccn1 do in these assays?
Cruzain Triton: inactive; Cruzain noTriton: inactive

Results for Cc1cccc(-c2cc(-c3ccccc3)nc(SCC(=O)Nc3ccccc3)c2C#N)c1 ?
Cruzain Triton: inactive; Cruzain noTriton: inactive

What do the screens show for `Cc1cccc(N2C(=O)NC(=O)/C(=C\c3cccn3-c3ccc(Cl)cc3)C2=O)c1`?
Cruzain Triton: inactive; Cruzain noTriton: inactive

Results for COc1ccc(OC)c(NC(=O)c2cc(-c3cc(Cl)ccc3O)n[nH]2)c1 ?
Cruzain Triton: inactive; Cruzain noTriton: inconclusive

What do the screens show for `Cc1cccc(C(=O)N(Cc2ccco2)Cc2ccccc2F)c1`?
Cruzain Triton: inactive; Cruzain noTriton: inactive

How did COc1ccccc1/C=C(/CC(=O)NCc1ccc2c(c1)OCO2)c1nc2ccccc2s1 do in these assays?
Cruzain Triton: inactive; Cruzain noTriton: 16µM

Results for Cc1ccc(S(=O)(=O)/N=C2/C=C(C3C(=O)CC(C)(C)CC3=O)C(=O)c3ccccc32)cc1 ?
Cruzain Triton: inactive; Cruzain noTriton: inactive

How did C=CCOC(=O)N[C@H](/C(C(=O)OC)=C(\C)NCc1ccccc1)c1ccc(Br)cc1 do in these assays?
Cruzain Triton: inactive; Cruzain noTriton: inactive

What do the screens show for `CC(OC(=O)c1c2c(nc3ccccc13)/C(=C\c1ccc3c(c1)OCO3)CCC2)C(=O)Nc1ccc(S(N)(=O)=O)cc1` (stereo not drawn)?
Cruzain Triton: inactive; Cruzain noTriton: 16µM

How did CC1(C)CCC2=C(O1)c1ccccc1C(=O)C2=O do in these assays?
Cruzain Triton: inactive; Cruzain noTriton: inactive

What do the screens show for `Cc1cc(O)ccc1Nc1nc(-c2sc(N)nc2C)cs1`?
Cruzain Triton: inactive; Cruzain noTriton: inconclusive

Results for COc1cc(C2CC(=O)N(c3ccc(C)c(Cl)c3)C3=C2C(=O)OC3)cc(OC)c1OC (stereo not drawn) ?
Cruzain Triton: inactive; Cruzain noTriton: inactive

How did CN(C)S(=O)(=O)c1ccc(N2CCCC2)c(C(=O)Nc2nc3c(ccc4ccccc43)s2)c1 do in these assays?
Cruzain Triton: inactive; Cruzain noTriton: 7.9µM

Results for C[C@@H]1C(c2ccccc2)=NN(c2ccccc2)[C@H]1C(=O)N1CCOC1=O ?
Cruzain Triton: inactive; Cruzain noTriton: inactive

Results for O=C(Oc1ccc(OC(=O)c2ccco2)c(S(=O)(=O)c2ccc(Br)cc2)c1)c1ccco1 ?
Cruzain Triton: inactive; Cruzain noTriton: 25µM

Results for CCc1ccccc1NC(=O)N(C)CCc1c(C)nn(C)c1C ?
Cruzain Triton: inactive; Cruzain noTriton: inactive

What do the screens show for `O=C(CNC(=O)/C(=C\c1ccccc1)NC(=O)c1ccc(Br)cc1)OCc1ccccc1`?
Cruzain Triton: inactive; Cruzain noTriton: inactive

How did COc1ccccc1NC(=O)C1=C(C)Nc2nc(-c3ccc(N(C)C)cc3)nn2C1c1ccncc1 (stereo not drawn) do in these assays?
Cruzain Triton: inactive; Cruzain noTriton: inconclusive

Results for CC(CNC(=O)Cn1ccc2cc(S(=O)(=O)N3CCCCC3)ccc21)c1ccccc1 (stereo not drawn) ?
Cruzain Triton: inactive; Cruzain noTriton: inactive

How did CC(C)[C@H](NC(=O)[C@H](CCCN=C(N)N)NC(=O)NC(Cc1ccccc1)C(=O)O)C(=O)NC(C=O)CCCN=C(N)N (stereo partly drawn) do in these assays?
Cruzain Triton: 0.035µM; Cruzain noTriton: 0.032µM

Results for Cc1cccc(-c2nnc3n2N=C(c2ccc(Br)cc2)CS3)c1 ?
Cruzain Triton: inactive; Cruzain noTriton: inactive

What do the screens show for `O=C(Nc1ccc(O)c(-c2nc3ccccc3o2)c1)C1(c2ccccc2)CCCC1`?
Cruzain Triton: inactive; Cruzain noTriton: 25µM

Results for Cc1ccc(N=C2NC(=O)/C(=C/c3cccs3)S2)cc1C ?
Cruzain Triton: inactive; Cruzain noTriton: inconclusive

How did O=C1/C(=C\c2ccccn2)SC(=S)N1Nc1ncc(C(F)(F)F)cc1Cl do in these assays?
Cruzain Triton: 13µM; Cruzain noTriton: inactive

How did Cc1ccc(C(=O)/C=C\C(=O)c2ccc(C)cc2)cc1 do in these assays?
Cruzain Triton: inactive; Cruzain noTriton: inactive

Results for COc1cc2ccccc2cc1C(=O)Nc1ccc2oc(-c3ccc(Cl)cc3)nc2c1 ?
Cruzain Triton: inactive; Cruzain noTriton: inactive

Results for COc1cccc(CN2c3ccccc3-c3nc(SCC(=O)Nc4cccc(C)c4)ncc3S2(=O)=O)c1 ?
Cruzain Triton: inactive; Cruzain noTriton: inconclusive

Results for Nc1c2c(nc3sc4c(c13)CCCC4)CCCCCC2 ?
Cruzain Triton: inactive; Cruzain noTriton: 25µM

Results for COc1ccccc1CNc1ncnc2ccc(-c3ccccc3C#N)cc12 ?
Cruzain Triton: inactive; Cruzain noTriton: inconclusive

How did COc1cc(OC)c2c(-c3cccc(-c4cccc(C)c4)c3)cc(=O)oc2c1 do in these assays?
Cruzain Triton: inactive; Cruzain noTriton: 10µM

Results for O=C(/C=C/c1cccs1)c1ccc(Br)cc1 ?
Cruzain Triton: inactive; Cruzain noTriton: inactive

Results for COc1ccccc1-c1cc(C(=O)Nc2cc(Cl)ccc2O)no1 ?
Cruzain Triton: inactive; Cruzain noTriton: inactive

How did Cc1[nH]c2ccccc2c1-c1cc(-c2cc(-c3c(C)[nH]c4ccccc34)nc(N)n2)nc(N)n1 do in these assays?
Cruzain Triton: inactive; Cruzain noTriton: inactive

Results for CN(N=O)c1cc(O)ccc1O ?
Cruzain Triton: inactive; Cruzain noTriton: inactive

What do the screens show for `CCNC(=O)c1c(NC(=O)c2nc(S(=O)(=O)CC)ncc2Cl)sc2c1CCCC2`?
Cruzain Triton: inactive; Cruzain noTriton: inactive

Results for Cc1ccc(C)c(CN2C(=O)c3ccccc3S(=O)(=O)c3ccc(C(=O)NCCC4=CCCCC4)cc32)c1 ?
Cruzain Triton: inactive; Cruzain noTriton: 32µM

How did CC1=C(C(N)=O)C(c2ccc(C)cc2)n2nc(SCc3ccccc3)nc2N1 (stereo not drawn) do in these assays?
Cruzain Triton: inactive; Cruzain noTriton: inactive

Results for CCC(C)(C)C1CCc2c(sc(N)c2C(N)=O)C1 (stereo not drawn) ?
Cruzain Triton: inactive; Cruzain noTriton: inconclusive

How did CCOC(=O)Cc1csc(NC(=O)COc2ccc(N(C)S(=O)(=O)c3ccc(C)cc3)cc2)n1 do in these assays?
Cruzain Triton: inactive; Cruzain noTriton: inactive

What do the screens show for `CN(C)c1ccc(/C=C2\SC(=O)N(CC(O)Cn3c4ccccc4c4ccccc43)C2=O)cc1` (stereo not drawn)?
Cruzain Triton: inactive; Cruzain noTriton: 5.01µM
